Experimental data as given in PubChem BioAssay AID602340 (Broad Institute, 2012).
Screen size: about 330,000 compounds; about 2,600 (0.79%) were called active.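 Rule for the calls: active = mean ATP rescue above about 67%, or every replicate alone reaching that limit (limit read from the data, passing the limit was not always enough); inconclusive = no clear call, values can overlap the other calls; inactive = mean under the limit and some replicate under it.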 For the sample, actives were picked, then their nearest neighbours and some compounds at random.

assay: suppressors of statin myotoxicity in C2C12 myotubes, primary screen, cell-based, single point, plate reader (AID 602340); settings: C2C12 myotubes + simvastatin, ATP luminescence, 48 h; at 7.49 µM; hits give high values; scaled: DMSO 0, geranylgeraniol control 100;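 note: myotubes were challenged with 10 µM simvastatin during compound exposure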

Row | Structure (SMILES) | rescue of ATP level
1 | CCN(CC(=O)NC(=O)NCc1ccccc1)Cc1nc2ccccc2c(=O)[nH]1 | -7.59% (inactive)
2 | Cc1cc(C)c2c(-n3cccc3)c(C(=O)NNS(=O)(=O)c3ccc(F)cc3)sc2n1 | 7.07% (inactive)
3 | C/C(=C\c1ccccc1)C1NC(=O)c2c(sc3c2CCCC3)N1 (centres undefined) | -22.3% (inactive)
4 | CCc1noc(C)c1C(=O)Nc1nc(-c2ccccc2)cs1 | -35.8% (inactive)
5 | CCOc1ccc(CCNC(=O)Nc2ccccc2)cc1OCC | 1.69% (inactive)
6 | O=C(N[C@@H]1CC[C@@H](CCNS(=O)(=O)Cc2ccccc2)O[C@@H]1CO)c1ccccc1F | -15% (inactive)
7 | CC(=N\NC(=O)c1cc(Br)ccc1O)/C(=N/O)C(=O)Nc1ccccc1 | -1.86% (inactive)
8 | CCOC(=O)c1c(-c2ccccc2)oc2ccc(OCC(N)=O)cc12 | -0.453% (inactive)
9 | COc1ccc(NS(=O)(=O)c2ccc(NC(=O)C(C)(C(F)(F)F)C(F)(F)F)cc2)nn1 | 113% (active)
10 | CS(=O)(=O)Nc1ccc2c(c1)[C@H]1C[C@H](CC(=O)NCc3ccc(Cl)cc3)O[C@@H](CO)[C@H]1O2 | -4.85% (inactive)
11 | CCOC(=O)CN1CC23C=CC(O2)C(C(=O)Nc2ccc(F)cc2)C3C1=O (centres undefined) | 97% (active)
12 | CC(C)C#Cc1ccc2c(c1)O[C@@H](CN(C)C(=O)CN(C)C)[C@@H](C)CN([C@H](C)CO)S2(=O)=O | -17.5% (inactive)
13 | COc1ccc(OC)c(-c2csc(-c3cccs3)n2)c1 | -1.11% (inactive)
14 | COCC(=O)Nc1ccc2c(c1)OC[C@H](C)N(C(=O)Cc1ccccn1)C[C@H](C)[C@@H](OC)CN(C)C2=O | 9.72% (inactive)
15 | CO[C@@H]1CN(C)C(=O)c2cc(NS(=O)(=O)c3ccc(C)cc3)ccc2OC[C@H](C)N(Cc2nccs2)C[C@@H]1C | 1.93% (inactive)
16 | C[C@H](CO)N1C[C@H](C)[C@H](CN(C)Cc2ccncc2)Oc2ccc(NS(=O)(=O)c3cn(C)cn3)cc2C1=O | -11.2% (inactive)
17 | C[C@@H]1CCCCO[C@@H](CN(C)Cc2ccc3c(c2)OCO3)[C@H](C)CN([C@@H](C)CO)C(=O)c2cc(NS(C)(=O)=O)ccc2O1 | -0.957% (inactive)
18 | COC(=O)c1ccc(CN2C(=O)NC(c3ccccc3)(c3ccccc3)C2=O)o1 | 1.69% (inactive)
19 | COc1ccc(NC(=O)N(C)C[C@H]2Oc3ccc(N(C)C)cc3C(=O)N([C@H](C)CO)C[C@H]2C)cc1 | 34.1% (inactive)
20 | CN(CC(=O)NC1CCCCC1)S(=O)(=O)c1cccc2cccnc12 | -5.41% (inactive)
21 | CN(C)c1ccc(/C=N/NC(=O)c2ccc(Cn3cc(Br)cn3)o2)cc1 | -6.78% (inactive)
22 | CO[C@@H]1CN(C)C(=O)c2cc(NC(C)=O)ccc2OC[C@H](C)N(Cc2ccccc2F)C[C@@H]1C | -2.5% (inactive)
23 | C[C@@H]1CN([C@@H](C)CO)C(=O)c2cc(C3=CCCCC3)cnc2O[C@H]1CN(C)CC1CCOCC1 | -11.9% (inactive)
24 | Cn1c(N)c(C(=O)COC(=O)c2ccc3ccccc3c2)c(=O)n(C)c1=O | -2.95% (inactive)
25 | CC(C)NC(=O)N(C)C[C@H]1Oc2ccc(N(C)C)cc2C(=O)N([C@@H](C)CO)C[C@H]1C | 70.4% (active)

Row | Structure (SMILES) | rescue of ATP level
26 | COCC(=O)N(C[C@H]1N[C@H](CO)[C@H]1c1ccc(C2=CCCCC2)cc1)C(C)C | -22.7% (inactive)
27 | C[C@H]1CN([C@@H](C)CO)C(=O)Cc2cc(NS(=O)(=O)c3ccc(F)cc3)ccc2O[C@H]1CN(C)Cc1ccc(C(F)(F)F)cc1 | 15.6% (inactive)
28 | C[C@@H](NC(=O)C[C@@H]1CC[C@H](NC(=O)Cc2ccccn2)[C@H](CO)O1)c1ccccc1 | 4.66% (inactive)
29 | CCCNC(=O)N(C)C[C@H]1Oc2cc(C#CC(C)(C)O)ccc2S(=O)(=O)N([C@H](C)CO)C[C@@H]1C | 1.69% (inactive)
30 | Cc1ccc(S(=O)(=O)NCC(=O)N(CC(=O)NC2CCCCC2)Cc2ccco2)cc1 | 13.6% (inactive)
31 | CCN(CC)Cc1csc2ccc(Br)cc12 | 100% (active)
32 | CO[C@@H]1CN(C)C(=O)c2cc(NC(=O)Nc3cc(F)ccc3F)ccc2OC[C@@H](C)N(C)C[C@H]1C | -33.7% (inactive)
33 | C[C@@H]1CCCCO[C@H](CN(C)S(C)(=O)=O)[C@@H](C)CN([C@H](C)CO)C(=O)c2cc(NS(=O)(=O)c3ccc(Cl)cc3)ccc2O1 | -21.9% (inactive)
34 | C[C@@H]1CN([C@H](C)CO)C(=O)Cc2cc(NC(=O)Cn3cnnn3)ccc2O[C@H]1CN(C)CC1CCCCC1 | 19.6% (inactive)
35 | CO[C@@H]1CN(C)C(=O)c2cc(NC(=O)c3cccc(F)c3)ccc2OC[C@H](C)N(C)C[C@@H]1C | 6.21% (inactive)
36 | COc1ccc(O)c(/C=N/N=C/c2cccc([N+](=O)[O-])c2)c1 | 9.95% (inactive)
37 | CO[C@@H]1CN(C)C(=O)c2ccc(NS(=O)(=O)c3cccc(F)c3)cc2OC[C@H](C)N(C(=O)Cc2cccnc2)C[C@@H]1C | 19.8% (inactive)
38 | O=C(c1ccc2c(c1)C(=O)N(c1ccc(Cl)cc1)C2=O)N1CCN(c2ccccn2)CC1 | 135% (active)
39 | CCCNC(=O)N1[C@H](CNC(C)=O)[C@@H](c2ccc(C3=CCCC3)cc2)[C@@H]1CO | 17.7% (inactive)
40 | COc1ccc2[nH]c(=O)c(CNc3ccc(C)c(C)c3)cc2c1 | 100% (active)
41 | C[C@@H]1CCCCO[C@H](CN(C)C(=O)Nc2cccc3ccccc23)[C@@H](C)CN([C@H](C)CO)C(=O)c2cc(NS(=O)(=O)c3cccs3)ccc2O1 | -12.1% (inactive)
42 | O=C(Nc1ccccc1[N+](=O)[O-])C1C(c2ccccc2)=C1c1ccccc1 | 2.4% (inactive)
43 | CCCN1C2CCCC1CC(NC(=O)c1cccc(OC)c1)C2 (centres undefined) | -3.95% (inactive)
44 | CCCCOC(=O)Nc1sc2nc(C)cc(C)c2c1-n1cccc1 | 66.9% (active)
45 | C/C(=N\NC(=O)c1nc(C)cc(C)n1)c1ccccc1 | 121% (active)
46 | C[C@@H]1CN([C@@H](C)CO)C(=O)Cc2cc(NS(=O)(=O)c3ccc(Cl)cc3)ccc2O[C@H]1CN(C)Cc1ccc(C(F)(F)F)cc1 | 96.2% (active)
47 | C[C@H]1CN([C@@H](C)CO)C(=O)c2cc(NC(=O)C3CCCCC3)ccc2O[C@H]1CN(C)C(=O)Nc1ccccc1 | 6.29% (inactive)
48 | O=C(C[C@@H]1C[C@H]2c3cc(NC(=O)Nc4ccccc4)ccc3O[C@H]2[C@@H](CO)O1)NCc1cccnc1 | 4.89% (inactive)
49 | O=S(=O)(Cc1ccccc1)NCC[C@@H]1CC[C@@H](NS(=O)(=O)c2ccccc2)[C@@H](CO)O1 | 1.31% (inactive)
